We go through 18 sequences from PMC12820563, “FoxP3 forms a head-to-head dimer in vivo and stabilizes its multimerization on adjacent microsatellites”.

Over roughly 16,000 sequences, “rpm ratio (pull-down/input)” has its median near 0.5; the highest 2% begin near 5.5. Only a selection was taken, and the highest values are over-represented in it overall.

This assay has as its target T1, MBP-FoxP3dN (Mus musculus, UniProt Q99JB6 188-423).
T1 sequence: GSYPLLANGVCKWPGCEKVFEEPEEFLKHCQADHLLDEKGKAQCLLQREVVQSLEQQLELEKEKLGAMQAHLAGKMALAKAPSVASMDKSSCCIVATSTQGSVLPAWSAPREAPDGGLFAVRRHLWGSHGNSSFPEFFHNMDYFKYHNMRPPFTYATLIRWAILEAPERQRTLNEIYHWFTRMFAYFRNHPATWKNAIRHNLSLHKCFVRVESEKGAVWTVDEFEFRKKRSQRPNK
The assay can be described thus: PD-seq (MBP pull-down with sequencing); 20 mM Tris-HCl pH 7.5, 100 mM NaCl, 1.5 mM MgCl2, 0.4 uM protein, 0.1 uM dsDNA library, 30 min, room temperature, amylose pull-down; high values mean tight binding. As to conditions: protein: recombinant; tags: His6-MBP; chain copies: 2; dsDNA, one strand shown. A digest of the protocol:
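E. coli-expressed mouse FoxP3 or FoxP1 fragment, N-terminus removed and tagged with His6-MBP, was used at 0.4 µM against 0.1 µM of a Klenow-filled degenerate double-stranded DNA library. After 30 min at room temperature in Tris pH 7.5 buffer with NaCl and MgCl2, complexes were pulled down on amylose resin and washed three times. Binding is pull-down over input reads-per-million enrichment from pooled replicates of the proteinase K-released, PCR-barcoded, Illumina-sequenced DNA.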
As to “GATGATTGTTCTCCCAGCTGATGAATTTAAGTGCTCGAGTAAACAAATTTTCCTAATCTTTCTGTTCAAGCGCCATCTAC”, the binding signal was 0.628 RPM ratio (pull-down/input).
Then “GATGATTGTTCTCCCAGCTGATGAATTTAAACATTCGAGTAAACAAATTTTCCTAATCTTTCTGTTCAAGCGCCATCTAC”, with 0.704 RPM ratio (pull-down/input); and “GATGATTGTTCTCCCAGCTGATGAATTCAGCTGTTCGAGTAAACAAATTTTCCTAATCTTTCTGTTCAAGCGCCATCTAC”, with 1.19 RPM ratio (pull-down/input); and “GATGATTGTTCTCCCAGCTGATGAATTCGTCGTCTCGAGTAAACAAATTTTCCTAATCTTTCTGTTCAAGCGCCATCTAC”, with 1.31 RPM ratio (pull-down/input).
Then “GATGATTGTTCTCCCAGCTGATGAATTTTTTATCTCGAGTAAACAAATTTTCCTAATCTTTCTGTTCAAGCGCCATCTAC”, with 0.243 RPM ratio (pull-down/input); and “GATGATTGTTCTCCCAGCTGATGAATTACTGTTCTCGAGTAAACAAATTTTCCTAATCTTTCTGTTCAAGCGCCATCTAC”, with 0.662 RPM ratio (pull-down/input).
Then “GATGATTGTTCTCCCAGCTGATGAATTGTCCGAATCGAGTAAACAAATTTTCCTAATCTTTCTGTTCAAGCGCCATCTAC”, with 0.272 RPM ratio (pull-down/input).
Consider “GATGATTGTTCTCCCAGCTGATGAATTCTGCATGTCGAGTAAACAAATTTTCCTAATCTTTCTGTTCAAGCGCCATCTAC”, for which the binding signal is 5.95 RPM ratio (pull-down/input).
For “GATGATTGTTCTCCCAGCTGATGAATTAGCCGACTCGAGTAAACAAATTTTCCTAATCTTTCTGTTCAAGCGCCATCTAC”, the binding signal was 0.205 RPM ratio (pull-down/input).
Then “GATGATTGTTCTCCCAGCTGATGAATTAGAGCCCTCGAGTAAACAAATTTTCCTAATCTTTCTGTTCAAGCGCCATCTAC”, with 0.358 RPM ratio (pull-down/input); and “GATGATTGTTCTCCCAGCTGATGAATTTATCTAATCGAGTAAACAAATTTTCCTAATCTTTCTGTTCAAGCGCCATCTAC”, with 0.706 RPM ratio (pull-down/input).
Then “GATGATTGTTCTCCCAGCTGATGAATTGTTATCCTCGAGTAAACAAATTTTCCTAATCTTTCTGTTCAAGCGCCATCTAC”, with 2.64 RPM ratio (pull-down/input); and “GATGATTGTTCTCCCAGCTGATGAATTGCGCAATTCGAGTAAACAAATTTTCCTAATCTTTCTGTTCAAGCGCCATCTAC”, with 5.72 RPM ratio (pull-down/input); and “GATGATTGTTCTCCCAGCTGATGAATTGTTAGATTCGAGTAAACAAATTTTCCTAATCTTTCTGTTCAAGCGCCATCTAC”, with 0.635 RPM ratio (pull-down/input).
Then “GATGATTGTTCTCCCAGCTGATGAATTTTTTGACTCGAGTAAACAAATTTTCCTAATCTTTCTGTTCAAGCGCCATCTAC”, with 0.273 RPM ratio (pull-down/input); and “GATGATTGTTCTCCCAGCTGATGAATTATGCAAATCGAGTAAACAAATTTTCCTAATCTTTCTGTTCAAGCGCCATCTAC”, with 1.16 RPM ratio (pull-down/input).
With “GATGATTGTTCTCCCAGCTGATGAATTAGAGAGTTCGAGTAAACAAATTTTCCTAATCTTTCTGTTCAAGCGCCATCTAC”, the binding signal is 0.399 RPM ratio (pull-down/input).
Then “GATGATTGTTCTCCCAGCTGATGAATTCCCCGCATCGAGTAAACAAATTTTCCTAATCTTTCTGTTCAAGCGCCATCTAC”, with 0.735 RPM ratio (pull-down/input).
